Assay results published in the supplement of paper PMC7366291.
Where a name gives a salt, the structure may show the parent alone.

The molecules below were run on Danio rerio Tg(wt1b:EGFP) embryo, pronephros (assay: fraction of imaged embryos annotated as normal kidney; higher = less nephrotoxic; extreme values may be limits of the assay). Settings: 25 µM; exposure: 24-48 hpf.
Method in brief: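 Zebrafish embryos carrying Tg(wt1b:EGFP) were dechorionated and exposed to 25 μM compound (0.5% DMSO) between 24 and 48 hpf at 28.5°C. Their pronephroi were imaged by widefield fluorescence, and each embryo was classed by hand from maximum projections. The measure is the fraction of embryos per treatment falling in the normal-kidney category.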

First: NS(=O)(=O)Cc1noc2ccccc12 [Zonisamide]
Second: CCCCNc1cc(C(=O)O)cc(S(N)(=O)=O)c1Oc1ccccc1 [Bumetanide]
The “fraction of imaged embryos annotated as normal kidney” value (“fraction of imaged embryos annotated” for short) of the first is higher: 0.917 for the first, 0.75 for the second.

Compared with `CCN1CC(CCN2CCOCC2)C(c2ccccc2)(c2ccccc2)C1=O` (stereo not given) [Doxapram hydrochloride], `CCCCOc1ccc(OCCCN2CCOCC2)cc1` [Pramoxine hydrochloride] is higher in “fraction of imaged embryos annotated” value: 0.833 for the first, 0.917 for the second.

Going from `CC(C)[N+](C)(CCOC(=O)C1c2ccccc2Oc2ccccc21)C(C)C` [Propantheline bromide] to `CCCC(C(=O)OCCN(CC)CC)(c1ccccc1)c1ccccc1` [Proadifen hydrochloride], the “fraction of imaged embryos annotated” value rises from 0.667 to 0.889.

Going from `Nc1nc2n[nH]nc2c(=O)[nH]1` [Azaguanine-8] to `Nc1nc(=O)[nH]cc1F` [Flucytosine], the “fraction of imaged embryos annotated” value falls from 0.833 to 0.75.

First: CCOC(=O)c1ccc(OC(=O)CCCCCNC(=N)N)cc1 [Gabexate mesilate]
Second: CCCCCCNC(=O)n1cc(F)c(=O)[nH]c1=O [Carmofur]
The “fraction of imaged embryos annotated” value of the first is higher: 0.8 for the first, 0 for the second.

Going from `CN(C)[C@@H]1C(O)=C(C(N)=O)C(=O)[C@@]2(O)C(O)=C3C(=O)c4c(O)cccc4[C@@](C)(O)[C@H]3[C@H](O)[C@@H]12` [Oxytetracycline dihydrate] to `CN(C)c1cc(NC(=O)CNC(C)(C)C)c(O)c2c1C[C@H]1C[C@H]3[C@H](N(C)C)C(O)=C(C(N)=O)C(=O)[C@@]3(O)C(O)=C1C2=O` [Tigecycline], the “fraction of imaged embryos annotated” value falls from 0.909 to 0.833.

First: CCC(C)(CN(C)C)OC(=O)c1ccccc1 (stereo not given) [Amyleine hydrochloride]
Second: CCCCc1cc2ccccc2c(OCCN(C)C)n1 [Dimethisoquin hydrochloride]
The “fraction of imaged embryos annotated” value of the first is lower: 0.833 for the first, 0.917 for the second.

`CCN1CCC[C@H]1CNC(=O)c1c(OC)ccc(Br)c1OC` [Remoxipride Hydrochloride] and `COc1ccc2c3c1O[C@H]1C[C@@H](O)C=C[C@@]31CCN(C)C2` [Galanthamine hydrobromide] are the same in “fraction of imaged embryos annotated” value: 0.917 for the first, 0.917 for the second.

Compared with `CC(C)N1CCN(c2ccc(OCC3COC(Cn4cncn4)(c4ccc(Cl)cc4Cl)O3)cc2)CC1` (stereo not given) [Terconazole], `CN1CCN(C(c2ccccc2)c2ccc(Cl)cc2)CC1` (stereo not given) [Chlorcyclizine hydrochloride] is lower in “fraction of imaged embryos annotated” value: 1 for the first, 0.917 for the second.

Going from `COC(=O)[C@H]1[C@H]2C[C@@H]3c4[nH]c5cc(OC)ccc5c4CCN3C[C@H]2C[C@@H](OC(=O)c2cc(OC)c(OC)c(OC)c2)[C@@H]1OC` [Reserpine] to `CC#C[C@]1(O)CC[C@H]2[C@@H]3CCC4=CC(=O)CCC4=C3[C@@H](c3ccc(N(C)C)cc3)C[C@@]21C` [Mifepristone], the “fraction of imaged embryos annotated” value falls from 0.917 to 0.75.

Compared with `C#C[C@]1(O)CC[C@H]2[C@@H]3CCC4=CC(=O)CC[C@@H]4[C@H]3CC[C@@]21C` [Norethindrone], `C#C[C@]1(O)CC[C@H]2[C@@H]3[C@H](C)CC4=C(CCC(=O)C4)[C@H]3CC[C@@]21C` [Tibolone] is lower in “fraction of imaged embryos annotated” value: 0.909 for the first, 0.75 for the second.

Going from `CCOC(=O)O[C@]1(C(=O)OCCl)CC[C@H]2[C@@H]3CCC4=CC(=O)C=C[C@]4(C)[C@H]3[C@@H](O)C[C@@]21C` [Loteprednol etabonate] to `C=C(CC)C(=O)c1ccc(OCC(=O)O)c(Cl)c1Cl` [Ethacrynic acid], the “fraction of imaged embryos annotated” value falls from 0.833 to 0.75.

Going from `NC(=O)c1cccnc1` [Nicotinamide] to `O=C(O)CCC(=O)Nc1ccc(S(=O)(=O)Nc2nccs2)cc1` [Succinylsulfathiazole], the “fraction of imaged embryos annotated” value falls from 0.909 to 0.667.

First: Nc1cc(C(Cl)=C(Cl)Cl)c(S(N)(=O)=O)cc1S(N)(=O)=O [Clorsulon]
Second: NS(=O)(=O)c1cc(C2(O)NC(=O)c3ccccc32)ccc1Cl (stereo not given) [Chlorthalidone]
The “fraction of imaged embryos annotated” value of the first is higher: 0.917 for the first, 0.75 for the second.

Going from `CN1CCN(c2c(F)cc3c(=O)c(C(=O)O)cn(CCF)c3c2F)CC1` [Fleroxacin] to `O=C1CC2(CCCC2)CC(=O)N1CCCCN1CCN(c2ncccn2)CC1` [Buspirone hydrochloride], the “fraction of imaged embryos annotated” value falls from 0.917 to 0.75.

Going from `CCN(CC)CCOC(=O)C(Cc1cccc2ccccc12)CC1CCCO1` (stereo not given) [Nafronyl oxalate] to `O=C1C(O)=C([C@H]2CC[C@H](c3ccc(Cl)cc3)CC2)C(=O)c2ccccc21` [Atovaquone], the “fraction of imaged embryos annotated” value rises from 0.583 to 0.917.

First: NC[C@H]1CC[C@H](C(=O)O)CC1 [Tranexamic acid]
Second: C[N+](C)(C)CCOC(N)=O [Carbachol]
The “fraction of imaged embryos annotated” value of the first is higher: 1 for the first, 0.667 for the second.

`CN1CCC(=C2c3ccccc3Sc3ccccc32)CC1` [Pimethixene maleate] and `CC(C)(C)NC[C@H](O)COc1cccc2c1CCCC2=O` [(-) -Levobunolol hydrochloride] are the same in “fraction of imaged embryos annotated” value: 0.917 for the first, 0.917 for the second.

Going from `COc1nc(C)nc(Cl)c1NC1=NCCN1` [Moxonidine] to `CN(C)c1nc(N(C)C)nc(N(C)C)n1` [Altretamine], the “fraction of imaged embryos annotated” value falls from 1 to 0.917.

`C[N+]1(CCCCC[N+]2(C)CCCC2)CCCC1` [Pentolinium bitartrate] and `N[C@@H]1CONC1=O` [D-cycloserine] are the same in “fraction of imaged embryos annotated” value: 0.75 for the first, 0.75 for the second.
